Laboratory results as given in the supplement of paper PMC9023506.
Where a name gives a salt, the structure may show the parent alone.

Tested on: Danio rerio larvae (5 dpf)
Test: optomotor response to blue moving lines, difference vs DMSO (percentage points (treated minus DMSO)); higher = more of the behaviour than the DMSO vehicle control
Details: 10 µM; exposure time: 3 h pre-incubation + 3 h imaging
Experimental: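 5-dpf wild-type zebrafish larvae were imaged in 96-well plates. They were treated with 190 Tocris FDA-approved drugs at 10 µM (1 µl/ml DMSO) for 3 h before and 3 h during imaging at 28.5 °C, 48 larvae per drug. Automated image analysis gave % time moving and optomotor responses. Values are drug group mean minus DMSO vehicle mean (n=844), in percentage points, for 10 behaviours.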

Row | Compound | optomotor response to blue moving lines
1 | CC(C)C[C@H]1C(=O)N2CCC[C@H]2[C@]2(O)O[C@](NC(=O)[C@@H]3C=C4c5cccc6[nH]c(Br)c(c56)C[C@H]4N(C)C3)(C(C)C)C(=O)N12 [Bromocriptine mesylate] | -29.3
2 | COc1cc2c(cc1OC)C1CC(=O)C(CC(C)C)CN1CC2 (configuration not stated) [Tetrabenazine] | -7.81
3 | O=c1[nH]c2ccccc2n1C1CCN(CCCC(c2ccc(F)cc2)c2ccc(F)cc2)CC1 [Pimozide] | -7.76
4 | Cc1cccc([C@H](C)c2c[nH]cn2)c1C [Dexmedetomidine hydrochloride] | -12.4
5 | CC[C@@H](C(N)=O)N1CCCC1=O [Levetiracetam] | 6.19
6 | CC(O)(CS(=O)(=O)c1ccc(F)cc1)C(=O)Nc1ccc(C#N)c(C(F)(F)F)c1 (configuration not stated) [Bicalutamide] | -16.6
7 | N[C@@H]1C[C@H]1c1ccccc1 [Tranylcypromine hydrochloride] | 13.5
8 | C=CCN1C[C@H](C(=O)N(CCCN(C)C)C(=O)NCC)C[C@@H]2c3cccc4[nH]cc(c34)C[C@H]21 [Cabergoline] | -0.85
9 | CCN(C)C(=O)Oc1cccc([C@H](C)N(C)C)c1 [Rivastigmine tartrate] | 1.1
10 | COc1ccc(C(CN(C)C)C2(O)CCCCC2)cc1 (configuration not stated) [Venlafaxine hydrochloride] | 3.9
11 | C=C1C[C@@H]2[C@H](CC[C@]3(C)C(=O)CC[C@@H]23)[C@@]2(C)C=CC(=O)C=C12 [Exemestane] | -2.19
12 | CN1C[C@H](C(=O)N[C@]2(C)O[C@@]3(O)[C@@H]4CCCN4C(=O)[C@H](Cc4ccccc4)N3C2=O)C[C@@H]2c3cccc4[nH]cc(c34)C[C@H]21 [Dihydroergotamine mesylate] | 12.8
